The source of these data is PubChem BioAssay (NCATS).

Values joined by “and” are separate entries in the source; they are usually repeats but may differ in a detail not shown here. Identical values can stand only once. Inconclusive results are not listed. Active and inactive are the calls of the source. Unless noted, the rule behind the calls is not given here.

Experiment [1] is described as follows: qHTS Assay for Identifying Gametocytocidal Compounds (AID 743244; active = well fitted curve in the direction sought with a large enough effect; an effect the other way counts as inactive or inconclusive; note: potency is the fitted concentration of half-maximal effect;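 for max response: % is set by controls: 0 for no effect and ±100 for the full control effect; actives lower the fluorescent signal which means gametocytes are killed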). Conditions: P. falciparum 3D7 stage III-V gametocytes, alamarBlue, 72 h; max response: stronger effect = lower value. In outline:
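In this qHTS viability screen, late-stage 3D7 gametocytes are incubated with compound for 72 h, then with alamarBlue for 24 h; reduced resorufin fluorescence marks killing.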

Experiment [2] in a line: qHTS profiling of the MIPE4 collection as inhibitors of Plasmodium falciparum (3D7) proliferation (AID 743344).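 Note: scaled between DMSO vehicle wells and 0.29 µM artemisinin as full inhibition.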 Conditions: P. falciparum 3D7 in erythrocytes, SYBR Green DNA fluorescence, 72 h; at 28.5 µM (top of the series) unless noted. In outline: (§1)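 Parasite DNA was quantified by SYBR Green I fluorescence (ex 485, em 535 nm) after overnight lysis in saponin/Triton buffer at room temperature. Cultures at 0.3% parasitemia and 2.5% hematocrit were first exposed to compound for 72 h at 37 C; signals were normalised to artemisinin (0.29 uM) and vehicle wells.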

Experiment [3] can be described thus: qHTS profiling of the MIPE4 collection as inhibitors of Plasmodium falciparum (DD2) proliferation (AID 743345). Conditions: P. falciparum Dd2 in erythrocytes, SYBR Green DNA, 72 h; at 28.5 µM (top of the series) unless noted. In outline: as §1
A short description of experiment [4]: qHTS profiling of the MIPE4 collection as inhibitors of Plasmodium falciparum (DD2) proliferation (Rep 2) (AID 743346). The note with it: P. falciparum Dd2 in erythrocytes, SYBR Green DNA, 72 h; at 28.5 µM (top of the series) unless noted. The method in brief: as §1
Experiment [5] can be described thus: qHTS profiling of the MIPE4 collection as inhibitors of Plasmodium falciparum (HB3) proliferation (AID 743347).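 Note: plate controls were DMSO vehicle wells for no effect and artemisinin wells for full effect.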 Conditions: P. falciparum HB3 in erythrocytes, SYBR Green DNA, 72 h; at 28.5 µM (top of the series) unless noted. In outline:
as §1

A short description of experiment [6]: High-throughput drug toxicity screening in the BPDCN cell line Gen2.2 (AID 1224824).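 Note: cells exposed to compounds for 48 h before reading.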 Conditions: Gen2.2 BPDCN cells; at 45.8 µM (top of the series) unless noted. The method in brief:
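Gen2.2, 500 cells/well, phenol red-free RPMI/10% FBS/Pen-Strep; 48 h cpd, 37 °C/5% CO2; CTG lum, 15 min RT. Norm: DMSO = 100%, bortezomib 9.2 uM final = 0%.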

Experiment [7] can be described thus: High-throughput drug toxicity screening in the BPDCN cell line Cal-1 (AID 1224825). The note with it: Cal-1 BPDCN cell viability, qHTS; at 45.8 µM (top of the series) unless noted. In outline: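 Viability of the BPDCN line Cal-1 is measured as ATP-based luminescence (CellTiter-Glo) following 48 h incubation with compounds. Percent activity uses DMSO-treated wells as 100% and 9.2 uM bortezomib as 0%.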

The nature of experiment [8]: qHTS assay for measurement of the activity of small molecule inhibitors on Zika virus induced Caspase-3 activity in human iPSC derived neural progenitor cells (hNPCs) (AID 1224857; active = well fitted curve in the direction sought with a large enough effect; an effect the other way counts as inactive or inconclusive; note: nearly all actives have a fitted effect of over 65% in size; note: potency is the fitted concentration of half-maximal effect). In outline:
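In medium with heparin 2 ug/ml and cyclopamine 2 uM, hNPCs (350 cells/well) received compound for one hour and then Zika virus at 2 FFU/cell; caspase activity was measured by Caspase-Glo 3/7 luminescence 6 h post-infection.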

Experiment [9] in a line: qHTS assay for measurement of the activity of small molecule inhibitors on Zika virus induced Caspase-3 activity in human astrocytoma cells (AID 1224859; active = well fitted curve in the direction sought with a large enough effect; an effect the other way counts as inactive or inconclusive; note: potency is the fitted concentration of half-maximal effect). The method in brief:
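A cell-based luminescent caspase-3/7 assay used SNB-19 cells infected with ZIKV (2 FFU/cell) for 6 h following 1 h compound pretreatment.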

The nature of experiment [10]: qHTS Screen of the MIPE 4.0 Collection Against Ewings Sarcoma (EW8) (AID 1259255; active = well fitted curve in the direction sought with a large enough effect; an effect the other way counts as inactive or inconclusive;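 note: 100% = DMSO-treated cells and 0% = medium-only wells without cells; nearly all actives have a fitted effect of over 35% in size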). The method in brief:
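Measured: ATP luminescence (CellTiter-Glo) 10 min after reagent addition, following 48 h drug treatment. Relative luciferase units converted to percent activity, with no-cell wells as full and DMSO wells as zero inhibition.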

Experiment [11] deals with T1, Hexokinase-4 (Homo sapiens) + Glucokinase regulatory protein (Homo sapiens) (UniProt P35557+Q14397). As to the kind of experiment: qHTS assay for inhibitors of recombinant human GCK-GKRP interaction: Diaphorase-coupled assay (AID 743205; active = well fitted curve in the direction sought with a large enough effect; an effect the other way counts as inactive or inconclusive). In outline: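 Inhibitors of the GCK–GKRP complex relieve GKRP suppression of GCK, detected through a G6PDH–diaphorase cascade reducing resazurin. Human GST-GCK and FLAG-GKRP are used at 10 nM with 5 mM glucose and 0.4 mM ATP.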
T1 sequence (P35557 whole entry, looked up): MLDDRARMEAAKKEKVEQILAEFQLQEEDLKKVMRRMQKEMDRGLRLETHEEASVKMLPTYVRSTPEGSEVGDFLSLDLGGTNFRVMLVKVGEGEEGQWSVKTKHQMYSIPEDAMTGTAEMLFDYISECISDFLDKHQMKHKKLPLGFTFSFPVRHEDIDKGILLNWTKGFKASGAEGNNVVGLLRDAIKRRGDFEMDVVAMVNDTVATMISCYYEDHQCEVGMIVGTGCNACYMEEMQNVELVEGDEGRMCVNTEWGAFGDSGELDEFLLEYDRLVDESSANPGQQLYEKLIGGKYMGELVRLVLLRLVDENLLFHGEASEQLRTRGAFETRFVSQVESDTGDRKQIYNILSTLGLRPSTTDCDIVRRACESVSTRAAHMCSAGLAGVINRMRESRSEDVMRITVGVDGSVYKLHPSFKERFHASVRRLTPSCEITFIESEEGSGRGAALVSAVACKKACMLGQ
T1 sequence (Q14397 whole entry, looked up): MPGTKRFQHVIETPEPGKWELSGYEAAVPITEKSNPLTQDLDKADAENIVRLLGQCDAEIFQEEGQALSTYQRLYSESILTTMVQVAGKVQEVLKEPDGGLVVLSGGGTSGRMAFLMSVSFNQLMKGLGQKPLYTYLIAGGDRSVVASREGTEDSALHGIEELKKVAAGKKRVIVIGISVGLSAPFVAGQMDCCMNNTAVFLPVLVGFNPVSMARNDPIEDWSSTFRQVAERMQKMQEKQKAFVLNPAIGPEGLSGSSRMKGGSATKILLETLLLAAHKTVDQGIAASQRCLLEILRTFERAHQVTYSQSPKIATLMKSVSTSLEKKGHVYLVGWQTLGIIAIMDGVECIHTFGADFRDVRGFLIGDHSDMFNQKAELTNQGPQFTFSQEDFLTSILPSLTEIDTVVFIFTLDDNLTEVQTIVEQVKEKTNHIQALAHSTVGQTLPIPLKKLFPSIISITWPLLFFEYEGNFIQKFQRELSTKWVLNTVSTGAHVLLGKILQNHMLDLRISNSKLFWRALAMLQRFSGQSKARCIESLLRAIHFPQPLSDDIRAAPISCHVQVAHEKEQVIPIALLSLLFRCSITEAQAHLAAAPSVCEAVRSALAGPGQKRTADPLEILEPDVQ

The target of experiment [12] is T1, Hexokinase-4 (Homo sapiens) + Glucokinase regulatory protein (Homo sapiens). Put plainly: qHTS assay for inhibitors of recombinant human GCK-GKRP interaction: ADP-Glo assay (AID 743206; active = well fitted curve in the direction sought with a large enough effect; an effect the other way counts as inactive or inconclusive;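 note: plate controls were DMSO plus enzyme for no effect and no enzyme for full effect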). In outline: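 Pin-transferred compounds meet a 15 nM GST-GCK/15 nM FLAG-GKRP/2 uM S6P mix (dispense concentrations). ATP is then added to 0.4 mM final with 5 mM glucose, and the reaction runs 60 min at room temperature. ADP is quantified luminescently.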

For experiment [13] the target is unchanged. Put plainly: qHTS assay for inhibitors of recombinant human GCK-GKRP interaction: HTRF assay (AID 743207; active = well fitted curve in the direction sought with a large enough effect; an effect the other way counts as inactive or inconclusive;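 note: 0% = DMSO with GCK present and -100% = DMSO wells lacking GCK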). The method in brief: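 Steps: dispense GCK–GKRP complex (5 nM each, GST- and FLAG-tagged) with 2 uM S6P; pin in compounds; add XL665/Eu-cryptate-labelled antibodies; incubate 60 min at room temperature; read time-resolved FRET at 665 and 615 nm.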

On to `Cc1cc(=O)oc2cc(O)ccc12`, for which the max response in [1] was 14.2% (inactive). The compound further displayed a parasite growth, % of DMSO control in [2] of 85.5%. Besides, the parasite growth remaining, % of DMSO control (lower = more inhibition) in experiment [3] is 101%. The parasite growth, % of control (lower = inhibition) in experiment [4] is 107%. This compound also had a growth, % of control in experiment [5] of 105%. The cell viability, % of control (lower = more cytotoxic) in experiment [6] is 183%. In addition, the viability (% of control) in [7] came to 104%. For the same compound, the Potency result in experiment [8], in experiment [9] and in [10] was “inactive” each time.

For the compound `O=C(O)c1cccc(-c2noc(-c3ccccc3F)n2)c1`, the max response in experiment [1] was -7.05% (inactive). The same compound came in with a parasite growth, % of DMSO control in experiment [2] of 93.9%. Further, the parasite growth remaining, % of DMSO control (lower = more inhibition) in experiment [3] came out at 96.1%. Besides, the parasite growth, % of control (lower = inhibition) in experiment [4] amounted to 41.6%. Besides, the growth, % of control in experiment [5] is 99.8%. In addition, in experiment [6], the cell viability, % of control (lower = more cytotoxic) worked out at 41.1%. For the same compound, in [7], the viability (% of control) was found to be 93.8%. Moreover, the Potency result in experiment [8] and in [9] was “inactive” each time.

On to `CC(C)Oc1ccc2c(=O)c(-c3ccccc3)coc2c1`, for which, in experiment [2], the parasite growth, % of DMSO control amounted to 75.9%. Also, the parasite growth remaining, % of DMSO control (lower = more inhibition) in experiment [3] is 89.9%. Besides, the parasite growth, % of control (lower = inhibition) in experiment [4] stood at 60%. Further, the growth, % of control in experiment [5] stood at 54.5%. Besides, in [6], the cell viability, % of control (lower = more cytotoxic) came out at 181%. In experiment [7], the viability (% of control) is 102%. For the same compound, the Potency is 10.5 µM (active) in experiment [8]; 10 µM (active) and 11.8 µM (active) in experiment [9]. For the same compound, the Potency result in experiment [10] is “inactive”.

As to `Nc1cc(C(Cl)=C(Cl)Cl)c(S(N)(=O)=O)cc1S(N)(=O)=O`, the max response in experiment [1] is 0.487% (inactive) and -9.48% (inactive). Also, the parasite growth, % of DMSO control in experiment [2] turned out to be 103%. The parasite growth remaining, % of DMSO control (lower = more inhibition) in experiment [3] came out at 102%. Moreover, the parasite growth, % of control (lower = inhibition) in [4] was determined as 142%. For the same compound, in experiment [5], the growth, % of control amounted to 98.3%. Also, the cell viability, % of control (lower = more cytotoxic) in [6] worked out at 360%. Also, the viability (% of control) in [7] came out at 106%. In addition, the Potency result in [8], in experiment [9] and in experiment [10] was “inactive” each time.

As for `O=C(NC(Cc1cc(=O)[nH]c2ccccc12)C(=O)O)c1ccc(Cl)cc1` (centres undefined), the parasite growth, % of DMSO control in [2] stood at 88.9%. The parasite growth remaining, % of DMSO control (lower = more inhibition) in [3] is 96.8%. Further, the parasite growth, % of control (lower = inhibition) in experiment [4] turned out to be 89.9%. For the same compound, the growth, % of control in [5] amounted to 75.3%. Moreover, in [6], the cell viability, % of control (lower = more cytotoxic) was 149%. Further, the viability (% of control) in experiment [7] came to 108%. For the same compound, the Potency entry in [8], in experiment [9] and in experiment [10] was “inactive” each time.

As for `Oc1ccc2ccccc2c1SSc1c(O)ccc2ccccc12`, the outcome in [11], in experiment [12] and in [13] was inactive. The Potency is 3.55 µM (active) in experiment [1] and 8.91 µM (active) in experiment [8]. For the same compound, the parasite growth, % of DMSO control in experiment [2] was found to be 6.56%. Further, the parasite growth remaining, % of DMSO control (lower = more inhibition) in experiment [3] is 53.4%. Further, in experiment [4], the parasite growth, % of control (lower = inhibition) stood at 30.4%. Further, the growth, % of control in [5] came out at 9.78%. In [6], the cell viability, % of control (lower = more cytotoxic) came to 2.05%. Also, the viability (% of control) in experiment [7] was found to be 0.636%. Further, the Potency entry in experiment [9] was “inactive”.
